This is a sample that favours compounds with a hit; in the whole collection about 7.3% have one here.
HCV inh = inhibitors of hepatitis C virus infection; AID 651820; Huh7.5.1 HCVcc-Cre infection, luciferase reporter, 44 h; 3.4% of 340,000 active; Potency, µM (top dose mostly 41.8 µM), inactives show top-dose activity change, negative = inhibition, actives largely listed as inhibitors; also: potency is read from the fitted curve at half-maximal effect
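A cell-based infection assay in which seeded cells (1,000 per well) receive test compound after 4 h, are inoculated with HCVcc-Cre at approximately 0.5 moi, and are incubated 44 h before luminescence detection.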
AmpC detergent = AmpC beta-lactamase inhibition with detergent present; 0.041% of 370,000 active; AmpC hydrolysis of nitrocefin, absorbance 480 nm, 0.01% Triton; Potency, µM (top dose mostly 114 µM), for the others: at the highest dose activity change, negative = inhibition, actives largely listed as inhibitors; P00811;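 also: potency is read from the fitted curve at half-maximal effect; 0% = no-compound wells and -100% = no-enzyme wells; nearly all actives have a fitted effect of over 25% in size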
Target sequence (P00811 whole entry, looked up): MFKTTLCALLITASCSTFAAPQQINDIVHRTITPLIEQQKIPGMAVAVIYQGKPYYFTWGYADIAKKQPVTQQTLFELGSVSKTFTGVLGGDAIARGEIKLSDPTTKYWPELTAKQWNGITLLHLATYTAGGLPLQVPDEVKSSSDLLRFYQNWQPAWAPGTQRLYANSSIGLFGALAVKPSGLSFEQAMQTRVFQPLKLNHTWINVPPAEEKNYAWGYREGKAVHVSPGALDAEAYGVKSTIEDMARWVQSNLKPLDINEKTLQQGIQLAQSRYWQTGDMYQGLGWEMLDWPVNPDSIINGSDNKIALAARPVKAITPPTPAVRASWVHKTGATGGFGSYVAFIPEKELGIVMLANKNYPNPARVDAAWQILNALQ
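20 mM phosphate pH 7.0 + 0.01% (detergent screen) or 0.0001% Triton X-100; 5.3 nM AmpC reagent; cpd preinc 15 min RT; nitrocefin (800 uM stock) to start; A480 q20 s × 4 min; Activity was normalised to no-enzyme and no-compound control wells.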
AmpC inh no detg = blocks E. coli AmpC beta-lactamase in detergent-free assay; P00811; Potency, µM (top dose mostly 57.1 µM), inactives show at the highest dose activity change, negative = inhibition, most hits filed as inhibitors; 0.52% of 330,000 active; AID 485341; AmpC nitrocefin hydrolysis, absorbance 480 nm, 0.0001% Triton;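 also: potency is read from the fitted curve at half-maximal effect; plate controls were no compound for no effect and no enzyme for full effect; nearly all actives have a fitted effect of over 20% in size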
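AmpC (5.3 nM in the dispensed reagent) in 20 mM phosphate pH 7.0 with 0.01% (detergent screen) or 0.0001% Triton X-100 was preincubated with compounds for 15 min at room temperature. Nitrocefin was then added from an 800 uM solution, and hydrolysis was followed at 480 nm.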
HCMV inh = blocks human cytomegalovirus replication; 4.5% of 410,000 active; AID 1259415; activity change, negative = inhibition, % at 57.5 µM; HFF cells, HCMV-luciferase reporter, 72 h; stronger effect = lower value; in the data active = activity change below about -60%; inconclusive = no clear call, values can overlap the other calls; inactive = above about -39%
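Luciferase read-out from HCMV-luciferase-infected HFFs (MOI 1 PFU/cell) 72 h post infection at 37C; compounds added after 16 h cell attachment; activity normalized between buffer-only basal and Salinomycin (10uM) inhibitor controls.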
FMDV antiviral = foot and mouth disease virus antiviral activity | Potency, µM (highest dose often 57.9 µM), for the others: at the top dose activity change, negative = inhibition, actives largely listed as inhibitors | FMDV antiviral cell-based qHTS | 1.2% of 410,000 active; calls by dose curve; tested in HEK293T cells; also: read-out not given here; potency is read from the fitted curve at half-maximal effect; nearly all actives have a fitted effect of over 45% in size
Active calls of the source: *; ? = inconclusive; . = no result given; ! = a repeat was not active; [ ] = remark or other dose. Unless noted, calls follow the shape of the dose curve; as a rule, active = well fitted curve in the direction sought with a large enough effect; inconclusive = small, poorly fitted or top-dose-only effect, or another doubt; inactive = no such curve, though single readings can be large; an effect the other way counts as inactive or inconclusive. Unless noted, % is scaled to controls: 0 for no effect and ±100 for the full control effect.

SMILES | HCV inh | AmpC detergent | AmpC inh no detg | HCMV inh | FMDV antiviral
O=S(=O)(c1ccc(NC(=S)N2CCN(c3ccc(O)cc3)CC2)cc1)N1CCOCC1 | ? | 1.2% | -15.2% | -63.4* | -21.8%
COCCn1c(CNC(=O)c2cc(OC)c(OC)c(OC)c2)nc2cccnc21 | . | -1.3% | . | 3.7 | -8.9%
CCCCOc1ncnc2c1[nH]c1ccc(OC)cc12 | ? | -1.5% | -12.6% | 23.8 | 26.3%
CCc1ccc(NC(=O)c2cc3sc(Cl)cc3n2C)cc1 | . | 56.2µM* | . | 56.3 | 54.7%
CSc1ccc(CCNC(=O)CCc2c(C)nc3c(c(C)nn3-c3ccc(C)c(C)c3)c2C)cc1 | . | -0.7% | . | 11.1 | -8.6%
CCOC(=O)[C@]12CCC=C1N(Cc1ccc(Cl)cc1Cl)C(=O)[C@H](CC(=O)NCc1cccc3ccccc13)C2 | . | . | . | 0.6 | -11.6%
Cc1cccc(C)c1NC(=O)C1(C)CN(S(C)(=O)=O)CC(=O)N1CCOc1ccccc1 (stereo not given) | . | . | . | 8.7 | -25.9%
COc1ccc(NC(=S)Nc2cccc(S(=O)(=O)N3CCCCC3)c2)cc1 | 7.9% | -10.9% | -39.5% | -63.9* | -4.9%
Cc1cccc(NC(=O)C2C(c3ccccc3)C2(Cl)Cl)c1 (stereo not given) | -11.6% | -2.3% | -52.5% | ? | -19.2%
COc1ccc2cc3c(N)nn(C(=O)c4ccccc4[N+](=O)[O-])c3nc2c1 | ? | -4.3% | -11.0% | -70.0* | -11.9%
O=c1c2ccccc2oc2ccc(-c3ccc4cc[nH]c4c3)cc12 | 15.8µM* | . | -23.4% | . | -13.7%
COC(=O)c1[nH]c2cc(OC)ccc2c1NC(=O)CCN1CCN(c2ccccc2)CC1 | -12.1% | -0.8% | 100.2% | -3.0 | -10.6%
CCCCN(C)CCNC(=O)c1cc(-c2ccc(Cl)s2)nc2ccccc12 | . | 6.7% | . | -101.0* | -23.5%
COc1ccc(-c2nc3cc(C)c(Br)c(C)n3c2CC(C)(C)C)cc1OC | . | . | . | -27.4 | 0.0%
OCCN(CCO)c1ccc2ccccc2c1 | 9.3% | ? | -19.6% | 90.4 | -6.1%
O=[N+]([O-])c1cccc(S(=O)(=O)NCc2ccncc2)c1 | 12.6µM* | -8.3% | 31.7% | ? | ?
CCOc1ccc(/C=C2/Sc3ccc(C(=O)N4CCN(C(=O)c5ccco5)CC4)cc3N(C)C2=O)cc1OC | . | -1.5% | 180.7% | . | .
COc1ccc(C(=O)NCC2Cc3cc(C)cc(-c4nc5ccccc5s4)c3O2)c(OC)c1OC (stereo not given) | . | . | . | . | -26.3%
COc1ccc(C(O)c2ncc(-c3ccccc3OC)[nH]2)cc1 (stereo not given) | . | . | . | 2.2 | 2.1%
CC(C)C[C@H]1CN=C(Nc2ccccc2)N1CCCC1CCCC1 | ? | -2.6% | 42.8% | -70.0* | ?
CC(=O)Nc1ncc(Cc2cccc(Cl)c2)s1 | -16.8% | 3.5% | -11.2% | -33.2 | -0.5%
Cc1ccnc(NC(=O)C2CCC(CNc3c(N4CCCC4)c(=O)c3=O)CC2)c1 (stereo not given) | 14.6% | ? | 2.24µM* | -75.2* | 9.9%
CCCNCC(=O)Nc1sc2c(c1C(=O)Nc1c(C)n(C)n(-c3ccccc3)c1=O)CCCC2 | . | . | . | 49.7 | -17.1%
CCOc1ccc(-n2c(C)cc(C(=O)CCl)c2C)cc1 | ? | -0.8% | -14.4% | -92.0* | 28.2µM*
NC(=O)c1ccsc1NC(=O)CCS(=O)(=O)c1ccc(F)cc1 | ? | ? | -16.4% | -63.4* | ?
SMILES | HCV inh | AmpC detergent | AmpC inh no detg | HCMV inh | FMDV antiviral
CCOc1ccc2nc(N3C(=O)CNC3=S)sc2c1 | 5.2% | -0.9% | -33.8% | -106.4* | -54.9%
NC(N)=Nc1nc(-c2ccccc2)c2ccccc2n1 | -25.6% | -1.0% | -3.0% | -94.8* | -11.0%
O=C(Nc1cccc2c1CCCC2)c1cc(C2CCCCN2S(=O)(=O)c2cccs2)on1 (stereo not given) | . | . | . | 25.1 | 3.4%
CC1=C(C(=O)N2CCCCCC2)CC(CC(=O)NCCc2ccccn2)C(=O)N1CCCN1CCCC1=O (stereo not given) | . | . | . | -84.1* | .
O=C1C(n2ccc3ccccc32)c2ccccc2N1Cc1ccc(Cl)nc1 (stereo not given) | . | . | . | 2.1 | .
Cc1ccccc1C1c2[nH]c3ccccc3c2C[C@H]2C(=O)N(c3ccccc3C(=O)NCCCN3CCOCC3)C(=O)N12 (stereo not given in full) | 1.12µM* | -4.9% | 331.7% | -1.3 | -22.6%
COc1cc2c(c(OC)c1OC)-c1ccc(SC)c(=O)cc1C(NC(C)=O)CC2 (stereo not given) | 5.6% | . | . | -93.5* | -3.3%
COC(=O)c1[nH]c2ccc(C)cc2c1NC(=O)CN1CCCC(C)(C)C1 | 12.6µM* | 1.9% | 22.8% | ? | 7.3%
C[C@@H]1CN([C@H](C)CO)C(=O)CCCn2nncc2CO[C@H]1CN(C)Cc1cccc(C(F)(F)F)c1 | . | . | . | 19.2 | -0.6%
CC(C)C[C@H]1CN([C@@H](CC(C)C)CN2CCC[C@@H]2CN2C(=O)C(=O)NC[C@@H]2Cc2ccccc2)C(=O)C(=O)N1CC1CCCCC1 | 4.8% | . | . | -65.9* | -6.4%
COc1cc2c(cc1OC)C(c1cc3ccccc3oc1=O)=NC(C)(C)C2 | ? | ? | -11.7% | -97.8* | -12.0%
Cc1cccc(Cn2ccc(-c3ccc(Cl)cc3)c(C#N)c2=O)c1 | -5.8% | 1.9% | -6.9% | -37.8 | -15.8%
CC(Oc1ccccc1)C(=O)NNC(=O)c1ccccn1 (stereo not given) | ? | -5.9% | -20.6% | ? | -10.4%
COc1ccc2c(OC)cc(-c3ccccc3)nc2c1 | 10µM* | -6.2% | -11.8% | -5.3 | -11.8%
Cc1cccc(Oc2nc(-c3ccncc3)nc3ccccc23)c1 | 7.08µM* | -4.2% | 52.5% | 35.9 | -14.3%
COC(=O)c1cccc(NC(=O)c2ccc3c(c2)C(=O)N(CC2CCCO2)C3=O)c1 (stereo not given) | -0.2% | 1.1% | 9.5% | -8.8 | ?
O=C(/C=C\Nc1cccc(F)c1)c1cccs1 | 5.7% | -8.8% | -18.1% | 69.9 | -36.1%
COc1ccc(OC(C)C(=O)N(C)Cc2nc(-c3ccc(OC)cc3)no2)cc1 (stereo not given) | ? | -13.2% | 126.5% | -64.5* | ?
CC(C)(C)c1ccc(C(=O)N/C(=C\c2ccco2)C(=O)Nc2ccccc2C(=O)O)cc1 | 19.7% | 4.5% | -37.6% | -2.5 | -23.6%
CCN(CC)S(=O)(=O)c1ccc(/C=C/C(=O)Nc2ccc(N3CCOCC3)cc2)cc1 | 12.6µM* | -0.6% | 51.6% | -83.2* | ?
CCOC(=O)c1c(C)c(C)n(Cc2cccc(OC)c2OC)c1C | ? | -18.2% | 0.1% | -85.0* | ?
Oc1ccc(/C=N/N(c2ccccc2)c2ccccc2)cc1O | -17.1% | 2.1% | -4.8% | 19.8 | -12.6%
O=C(Nc1cc(S(=O)(=O)N2CCOCC2)ccc1OCC(F)(F)F)C1CCCC1 | . | . | . | ? | 0.0%
COc1ccc(-c2cc(CNc3nc(NC(C)C)nc4cc(-c5ccccc5)sc34)on2)cc1 | . | . | . | -99.0* | -1.3%
CCOc1ccc(C(=O)C[n+]2cccc3cc(C)ccc32)cc1 | ? | ? | -5.0% | -81.3* | -13.6%
Cn1cnc(S(=O)(=O)N[C@H]2CC[C@@]34CCCN3C(=O)CCC[C@H]4[C@H]2Cc2ccccc2)c1 | . | . | . | 7.0 | .
